Experimental findings from article PMC5540273 (PLoS ONE, 2017) are described below.

In one test the test system is SRMS. The settings on record: concentration: 1 μM, replicates: in singlicate; n = 1.
Another test deals with SRPK1. The settings on record: concentration: 1 μM, replicates: in singlicate; n = 1.
In the next test the test system is SRPK2. The conditions noted are these: concentration: 1 μM, replicates: in singlicate; n = 1.
The next test relates to SRPK3. The conditions noted are these: concentration: 1 μM, replicates: in singlicate; n = 1.
For the next test, the system named is STK16. The settings on record: concentration: 1 μM, replicates: in singlicate; n = 1.
Another test has as its system STK33. The conditions noted are these: concentration: 1 μM, replicates: in singlicate; n = 1.
The subject of another test is STK35. The conditions noted are these: concentration: 1 μM, replicates: in singlicate; n = 1.
The next test deals with STK36. The settings on record: concentration: 1 μM, replicates: in singlicate; n = 1.
For the next test, the system named is STK39. The conditions noted are these: concentration: 1 μM, replicates: in singlicate; n = 1.
A further test deals with SYK. The settings on record: concentration: 1 μM, replicates: in singlicate; n = 1.
For the next test, the system named is SgK110. The conditions noted are these: concentration: 1 μM, replicates: in singlicate; n = 1.
Another test relates to T1, TAK1.
T1 construct: gene MAP3K7
The conditions noted are these: concentration: 1 μM, replicates: in singlicate; n = 1.

The subject of another test is TAOK1. The settings on record: concentration: 1 μM, replicates: in singlicate; n = 1.
In the next test the test system is TAOK2. The settings on record: concentration: 1 μM, replicates: in singlicate; n = 1.
The next test deals with TAOK3. The settings on record: concentration: 1 μM, replicates: in singlicate; n = 1.
The test system of the next test is TBK1. The settings on record: concentration: 1 μM, replicates: in singlicate; n = 1.
A further test has as its system TEC. The conditions noted are these: concentration: 1 μM, replicates: in singlicate; n = 1.
In the next test the test system is TESK1. The conditions noted are these: concentration: 1 μM, replicates: in singlicate; n = 1.
For the next test, the system named is TGFBR1. The conditions noted are these: n = 1.
The next test concerns TGFBR2. The settings on record: concentration: 1 μM, replicates: in singlicate; n = 1.
Where [1] appears, read: concentration: 1 μM, replicates: in singlicate.

Structures are written as SMILES. Like-named read-outs stand apart in the source and are kept apart here.
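Note: KINOMEscan kinase panel screen.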

With `Fc1cccc(COc2ccc(Nc3ncnc4cc[nH]c34)cc2Cl)c1`, the “%Inh” value worked out at 0% in the test on SRMS; 8% in the test with SRPK1; 7% with SRPK2; 33% with SRPK3; 20% in the test on STK16; 15% in the test with STK33. Further, the “%Inh” value was 0% with STK35; 33% in the test on STK36; 9% in the test on STK39; 32% in the test with SYK; 0% in the test with SgK110; 8% in the test on TAK1. The “%Inh” value with TAOK1 amounted to 0%; in the test on TAOK2 it was 0%; with TAOK3 it was 0%; in the test with TBK1, 4%; in the test with TEC it was 18%; in the test with TESK1, 0%. Besides, the figures for the “%Inh” value in the test on TGFBR1 (setting [1]) and in the test with TGFBR2 were 9% and 0%, respectively.

In the case of `Clc1ccc(-c2cc(-c3c[nH]nc3-c3ccccn3)ccn2)cc1` [GW681251], the “%Inh” value came out at 0% in the test on SRMS; 0% with SRPK1; 0% in the test with SRPK2; 0% in the test on SRPK3; 19% in the test with STK16; 0% in the test on STK33. Also, the “%Inh” value in the test on STK35 was 0%; with STK36, 0%; in the test on STK39, 1%; in the test on SYK, 22%; in the test on SgK110 it was 0%; in the test with TAK1, 0%. Further, the “%Inh” value is recorded as 0% in the test with TAOK1; 0% in the test with TAOK2; 0% with TAOK3; 0% in the test on TBK1; 0% in the test on TEC; 12% in the test with TESK1. Moreover, the “%Inh” value came out at 79% in the test with TGFBR1 (1 µM) and 85% in the test with TGFBR2.

Consider `COc1cc2c(Nc3cccc(NC(=O)c4ccccc4)c3)ncnc2cc1OCCCN1CCOCC1` [GSK223810], for which the “%Inh” value with SRMS stood at 0%; in the test on SRPK1 it was 34%; in the test on SRPK2, 0%; in the test with SRPK3, 23%; with STK16, 0%; in the test on STK33 it was 4%. The “%Inh” value is recorded as 5% with STK35; 9% in the test on STK36; 0% in the test with STK39; 9% in the test on SYK; 0% in the test on SgK110; 0% in the test with TAK1. For the same compound, the “%Inh” value turned out to be 0% in the test with TAOK1; 0% with TAOK2; 0% with TAOK3; 1% in the test with TBK1; 0% in the test on TEC; 0% in the test with TESK1. Also, the “%Inh” value in the test on TGFBR1 (setting [1]) and with TGFBR2 was 0% in each case.

Turning to `CC(C)(C)OC(=O)NC1CCCN(c2cc(-c3ccc4c(N)n[nH]c4c3)nc(N)n2)C1` (centres unmarked) [GSK2286096], the “%Inh” value was found to be 0% in the test on SRMS; 15% with SRPK1; 0% in the test on SRPK2; 0% with SRPK3; 19% in the test with STK16; 53% in the test with STK33. Moreover, the “%Inh” value with STK35, in the test on STK36, with STK39, in the test on SYK, in the test on SgK110 and in the test on TAK1 was 0% in each case. Also, the “%Inh” value in the test on TAOK1 was 0%; with TAOK2, 0%; with TAOK3 it was 0%; with TBK1 it was 74%; with TEC it was 5%; with TESK1 it was 0%. In addition, the “%Inh” value in the test on TGFBR1 (setting [1]) and with TGFBR2 was 0% each time.

For `O=C(CCO)NCCn1ccc2ncnc(Nc3ccc(Oc4cccc(C(F)(F)F)c4)c(Cl)c3)c21`, the “%Inh” value in the test on SRMS stood at 0%; with SRPK1, 0%; with SRPK2, 0%; in the test with SRPK3, 4%; with STK16, 8%; in the test with STK33, 0%. Besides, the “%Inh” value with STK35 was determined as 5%; in the test with STK36, 0%; with STK39, 0%; with SYK, 4%; in the test on SgK110 it was 0%; in the test on TAK1, 0%. Also, the “%Inh” value in the test on TAOK1 was 0%; in the test on TAOK2 it was 10%; with TAOK3, 0%; with TBK1, 16%; in the test on TEC, 0%; in the test on TESK1, 6%. Also, the “%Inh” value in the test on TGFBR1 (setting [1]) and in the test on TGFBR2 was 0% throughout.

Regarding `Cl.c1ccc(Cn2ncc3cc(Nc4ncnc5ccccc45)ccc32)cc1` [GW273749], the “%Inh” value with SRMS is on record as 0%; in the test with SRPK1, 16%; with SRPK2, 0%; in the test with SRPK3, 0%; in the test with STK16, 40%; in the test with STK33 it was 0%. The “%Inh” value in the test on STK35 was 0%; with STK36 it was 0%; in the test with STK39 it was 0%; with SYK it was 18%; with SgK110, 0%; in the test with TAK1, 0%. In addition, the “%Inh” value was determined as 0% in the test with TAOK1; 0% with TAOK2; 0% in the test with TAOK3; 23% with TBK1; 0% in the test on TEC; 0% in the test on TESK1. The “%Inh” value with TGFBR1 (setting [1]) is 6%; with TGFBR2, 0%.

For `CCc1nc(-c2cccc(N(C)S(=O)(=O)c3ccccc3)c2)c(-c2ccnc(Nc3ccc(N4CCN(C(C)=O)CC4)nc3)n2)s1` [GSK1645895], the “%Inh” value with SRMS was found to be 19%; in the test on SRPK1, 19%; with SRPK2, 0%; in the test on SRPK3, 0%; in the test with STK16, 41%; with STK33 it was 0%. For the same compound, the “%Inh” value with STK35 was 0%; with STK36, 99.4%; in the test with STK39, 0%; in the test on SYK, 0%; in the test with SgK110 it was 0%; with TAK1, 0%. Moreover, the “%Inh” value in the test with TAOK1 worked out at 0%; in the test on TAOK2, 0%; in the test with TAOK3, 2%; in the test on TBK1, 27%; with TEC, 7%; in the test with TESK1 it was 0%. For the same compound, the figures for the “%Inh” value with TGFBR1 (setting [1]) and in the test on TGFBR2 were 17% and 0%, respectively.

Take `COc1ccc(-c2oc3ncnc(N)c3c2-c2ccc(OC)cc2)cc1` [SB-589132]: the “%Inh” value is on record as 6% in the test on SRMS; 30% with SRPK1; 53% with SRPK2; 0% in the test with SRPK3; 57% in the test with STK16; 0% in the test on STK33. Further, the “%Inh” value in the test with STK35 came to 0%; in the test with STK36, 0%; in the test on STK39, 24%; in the test with SYK, 20%; in the test with SgK110, 0%; in the test on TAK1, 0%. Besides, the “%Inh” value was 0% with TAOK1; 0% in the test on TAOK2; 0% with TAOK3; 0% in the test on TBK1; 15% with TEC; 36% with TESK1. For the same compound, the “%Inh” value is 7% in the test with TGFBR1 (setting [1]) and 12% in the test with TGFBR2.

On to `O=C(Nc1ccccc1F)NC1CCN(c2ccnc(Nc3ccc(F)cc3)n2)C1` (centres unmarked) [GSK1379722], for which the “%Inh” value with SRMS is on record as 0%; in the test on SRPK1, 0%; in the test with SRPK2, 0%; with SRPK3 it was 3%; in the test with STK16 it was 0%; with STK33, 0%. In addition, the “%Inh” value was found to be 0% in the test with STK35; 0% in the test with STK36; 29% in the test with STK39; 10% with SYK; 0% in the test on SgK110; 0% in the test on TAK1. Moreover, the “%Inh” value in the test with TAOK1 is reported as 0%; in the test with TAOK2 it was 0%; in the test with TAOK3 it was 0%; in the test on TBK1 it was 0%; with TEC, 6%; with TESK1, 16%. For the same compound, the entries for the “%Inh” value in the test on TGFBR1 (setting [1]) and with TGFBR2 were 25% and 0%, respectively.

Regarding `COc1ccc(NC(=O)Nc2ccc(C)c(-c3ccc(C(=O)Nc4ccncc4)cc3)c2)cc1` [GSK1398475], the “%Inh” value in the test on SRMS, in the test on SRPK1, in the test on SRPK2, in the test with SRPK3, in the test with STK16 and in the test with STK33 was 0% throughout. For the same compound, the “%Inh” value in the test on STK35, in the test with STK36, in the test on STK39, in the test on SYK, in the test on SgK110 and in the test on TAK1 was 0% in each case. The “%Inh” value came out at 0% in the test on TAOK1; 0% with TAOK2; 0% in the test on TAOK3; 6% in the test on TBK1; 3% with TEC; 19% in the test on TESK1. Further, the “%Inh” value in the test on TGFBR1 (setting [1]) is on record as 3%; in the test with TGFBR2, 0%.
